Where “and” joins values, the source holds several entries; their conditions need not be identical. Equal values may be shown once. Results filed as inconclusive are left out. Calls of active or inactive are those of the source. The call rests on the fitted dose curve; in most records, active means well fitted curve in the direction sought with a large enough effect; inconclusive means small, poorly fitted or top-dose-only effect, or another doubt; inactive means no such curve, though single readings can be large; an effect the other way counts as inactive or inconclusive.
What was measured:
[1] = P-glycoprotein substrates identified in KB-8-5-11 adenocarcinoma cell line, qHTS therapeutic library screen (AID 1346987); settings: KB-8-5-11 (P-gp overexpressing) viability, CellTiter-Glo, 72 h; series mostly up to 44.5 µM; further: nearly all actives have a fitted effect of over 65% in size; further: potency means the concentration at half of the fitted maximal effect; on activity change, negative = cytotoxicity: on the % scale 0 is the no-effect control and ±100 the full control effect
In short: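 KB-8-5-11, a colchicine-selected P-gp-overexpressing KB-3-1 subline, was grown without colchicine for the assay. Cells were seeded at 500 cells/well, dosed in concentration-response and incubated 72 h at 37 degree C, 5% CO2. Viability was read by CellTiter-Glo luminescence.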

[2] = qHTS of pediatric cancer cell lines to identify multiple opportunities for drug repurposing: Primary screen for TC32 cells (AID 1347089); settings: TC32 Ewing sarcoma viability, CellTiter-Glo luminescence, 48 h; series mostly up to 45.8 µM; further: nearly all actives have a fitted effect of over 60% in size; further: potency means the concentration at half of the fitted maximal effect; on activity change, negative = cytotoxic: on the % scale 0 is the no-effect control and ±100 the full control effect
In short: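 TC32 cells, 500-1,000/well in growth medium, compound-treated 48 h at 37 °C; viability from CellTiter-Glo luminescence. Primary screen: MIPE 11-point (0.78 nM–46 µM final), NPC 8-point (0.59 nM–46 µM final); confirmatory at 11-point dilutions.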

[3] = qHTS of pediatric cancer cell lines to identify multiple opportunities for drug repurposing: Primary screen for DAOY cells (AID 1347090); settings: DAOY medulloblastoma viability, CellTiter-Glo luminescence, 48 h; series mostly up to 46 µM; further: nearly all actives have a fitted effect of over 55% in size; further: potency means the concentration at half of the fitted maximal effect;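 on activity change, negative = cytotoxic: plate controls were DMSO for no effect and bortezomib for full effect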
In short: (§1)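 Eight- or eleven-point concentration series, 48 h treatment at 37 degrees C in growth media; readout CellTiter-Glo luminescence. Potency and efficacy were taken from the concentration-response curves.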

[4] = qHTS of pediatric cancer cell lines to identify multiple opportunities for drug repurposing: Primary screen for SJ-GBM2 cells (AID 1347091); settings: SJ-GBM2 viability, CellTiter-Glo luminescence, 48 h; series mostly up to 46 µM; further: potency means the concentration at half of the fitted maximal effect;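 on activity change, negative = cytotoxic: plate controls were DMSO neutral control for no effect and bortezomib for full effect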
In short: as §1

[5] = qHTS of pediatric cancer cell lines to identify multiple opportunities for drug repurposing: Primary screen for A673 cells (AID 1347092); settings: A673 Ewing sarcoma viability, CellTiter-Glo ATP luminescence, 48 h; series mostly up to 46 µM; further: nearly all actives have a fitted effect of over 45% in size; further: potency means the concentration at half of the fitted maximal effect
In short: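 A673 cells (500-1,000 cells/well) were treated 48 hours at 37 degrees C with compounds at 11-point (0.78 nM to 46 µM) or 8-point (0.59 nM to 46 µM) dilutions. Viability read by CellTiter-Glo luminescence; concentration-response curves fitted.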

[6] = qHTS of pediatric cancer cell lines to identify multiple opportunities for drug repurposing: Primary screen for SK-N-MC cells (AID 1347093); settings: SK-N-MC viability, CellTiter-Glo luminescence, 48 h; series mostly up to 46 µM; further: potency means the concentration at half of the fitted maximal effect;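 on activity change, negative = cytotoxic: plate controls were DMSO neutral control for no effect and bortezomib for full effect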
In short: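 Metabolically active cells were quantified by ATP-dependent luminescence (CellTiter-Glo, 15 min at room temperature) following 48 h treatment. Cells had been plated at 500-1,000 per well and settled for 5 h beforehand.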

[7] = qHTS of pediatric cancer cell lines to identify multiple opportunities for drug repurposing: Primary screen for BT-37 cells (AID 1347094); settings: BT-37 viability, CellTiter-Glo luminescence, 48 h; series mostly up to 57.3 µM; further: potency means the concentration at half of the fitted maximal effect;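 on activity change, negative = cytotoxic: plate controls were DMSO for no effect and bortezomib for full effect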
In short: (§2)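 Quantitative HTS format: each compound titrated (MIPE 11 points from 0.78 nM, NPC 8 points from 0.59 nM) onto cells plated 5 hours earlier. After 48 h at 37 degrees C, CellTiter-Glo luminescence was recorded.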

[8] = qHTS of pediatric cancer cell lines to identify multiple opportunities for drug repurposing: Primary screen for Saos-2 cells (AID 1347097); settings: Saos-2 viability, CellTiter-Glo ATP luminescence, 48 h; series mostly up to 46 µM; further: nearly all actives have a fitted effect of over 40% in size; further: potency means the concentration at half of the fitted maximal effect; on activity change, negative = cytotoxic: on the % scale 0 is the no-effect control and ±100 the full control effect
In short: as §2

[9] = qHTS of pediatric cancer cell lines to identify multiple opportunities for drug repurposing: Primary screen for NB-EBc1 cells (AID 1347095); settings: NB-EBc1 neuroblastoma viability, CellTiter-Glo luminescence, 48 h; series mostly up to 46 µM; further: potency means the concentration at half of the fitted maximal effect;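 on activity change, negative = cytotoxic: plate controls were DMSO neutral control for no effect and bortezomib for full effect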
In short: as §2

[10] = qHTS of pediatric cancer cell lines to identify multiple opportunities for drug repurposing: Primary screen for U-2 OS cells (AID 1347096); settings: U-2 OS viability, CellTiter-Glo luminescence, 48 h; series mostly up to 46 µM;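 further: plate controls were DMSO wells for no effect and bortezomib positive control wells for full effect; nearly all actives have a fitted effect of over 50% in size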
In short: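 Cells (500-1,000/well) in growth media were settled 5 h at 37 degrees C, then given compounds for 48 h. Viability was read as CellTiter-Glo luminescence. Primary runs used MIPE at 11 points (0.78 nM-46 µM) and NPC at 8 points (0.59 nM-46 µM); follow-ups used 11 points.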

[11] = qHTS of pediatric cancer cell lines to identify multiple opportunities for drug repurposing: Primary screen for SK-N-SH cells (AID 1347098); settings: SK-N-SH viability, CellTiter-Glo luminescence, 48 h; series mostly up to 57 µM; further: nearly all actives have a fitted effect of over 65% in size; further: potency means the concentration at half of the fitted maximal effect;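 on activity change, negative = cytotoxic: DMSO served as neutral control and bortezomib at 2.3 µM as positive control; on the % scale 0 is the no-effect control and ±100 the full control effect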
In short: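 Cells (500-1,000/well) rested 5 h, then received compounds for 48 h; metabolically active cells were measured by CellTiter-Glo luminescence. Final concentrations spanned up to 46 µM (MIPE, 11-point) or 0.59 nM-46 µM (NPC, 8-point) in primary screens, 11-point in follow-ups.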

[12] = NS1 protein of Zika virus - qHTS assay to identify small molecule inhibitors in human HEK 293 cells (AID 1347053); settings: HEK293 ZIKV MR766 infection, NS1 TR-FRET, 24 h; series mostly up to 46.1 µM;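 further: plate controls were infected untreated cells for no effect and uninfected cells for full effect; nearly all actives have a fitted effect of over 55% in size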
In short: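 Following 20 h seeding, HEK 293 cells took compound, then 1 h later ZIKV MR766 (MOI = 0.5). Incubation ran 24 h at 37 C before TR-FRET detection of NS1; a drop in signal indicates inhibition.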

N#CC(c1ccnc(NCCc2cccnc2)n1)c1nc2ccccc2s1 (stereo not given)
active: Potency [3] 29.6 µM | Potency [4] 9.35 µM | Potency [5] 4.69 µM | Potency [6] 11.8 µM | Potency [7] 24.3 µM | Potency [8] 18.7 µM
inactive: Potency [1] | Potency [2]

COc1ccc(C=CC(=O)Nc2ccccc2C(=O)O)cc1OC
inactive: Potency [1] | Potency [2] | Potency [3] | Potency [4] | Potency [7] | Potency [9] | Potency [10]

CN(CC=CC#CC(C)(C)C)Cc1cccc2ccccc12
inactive: Potency [1] | Potency [2] | Potency [3] | Potency [7] | Potency [10] | Potency [8] | Potency [11]

CCN(CC)CCCCNc1nc2cc(Cl)c(Cl)cc2nc1-c1ccc(-c2cccs2)s1
active: Potency [1] 9.35 µM | Potency [4] 10.5 µM | Potency [5] 11.8 µM | Potency [6] 13.2 µM | Potency [7] 27.3 µM | Potency [9] 20.9 µM | Potency [8] 18.7 µM
inactive: Potency [2]

NCc1c[nH]c(=S)n1[C@H]1CCc2c(F)cc(F)cc2C1
inactive: Potency [1] | Potency [2] | Potency [10]
active: Potency [4] 26.4 µM | Potency [5] 18.7 µM | Potency [6] 10.5 µM | Potency [7] 30.6 µM | Potency [9] 23.5 µM | Potency [8] 18.7 µM

CN(C)CCOc1cc(-c2cn[nH]c2)ccc1NC(=O)C1COc2ccccc2O1 (stereo not given)
active: Potency [6] 8.33 µM | Potency [8] 2.96 µM
inactive: Potency [1] | Potency [2] | Potency [3] | Potency [4] | Potency [7] | Potency [10]

O=C(O)C1=NC(C(=O)O)CC(C=CN2c3cc(O)c(OC4OC(CO)C(O)C(O)C4O)cc3CC2C(=O)O)=C1 (stereo not given)
inactive: Potency [1] | Potency [2] | Potency [3] | Potency [4] | Potency [5] | Potency [7] | Potency [9] | Potency [10] | Potency [8] | Potency [11]

CCc1cccc(CC)c1NC(=O)N1Cc2[nH]nc(NC(=O)c3ccc(N4CCN(C)CC4)cc3)c2C1
active: Potency [5] 14.8 µM | Potency [6] 0.833 µM | Potency [8] 1.18 µM | Potency [11] 6.07 µM
inactive: Potency [1] | Potency [12] | Potency [7] | Potency [9]

N#Cc1ccc(Oc2ccc3c(c2)COB3O)cc1
inactive: Potency [1] | Potency [2] | Potency [3] | Potency [10] | Potency [8]

CC(C)C[C@@H](C(=O)N[C@H](C(=O)OC1CCCC1)c1ccccc1)[C@H](O)C(=O)NO
inactive: Potency [2] | Potency [10]
active: Potency [1] 20.9 µM | Potency [4] 20.9 µM | Potency [5] 14.8 µM | Potency [6] 18.7 µM | Potency [7] 24.3 µM | Potency [9] 18.7 µM | Potency [8] 16.6 µM

CN1N=C(N)c2cn([C@@H]3O[C@H](COP(=O)(O)O)[C@@H](O)[C@@H]3O)c3ncnc1c23
active: Potency [1] 0.833 µM | Potency [2] 4.15 µM | Potency [3] 14.8 µM | Potency [4] 7.43 µM | Potency [6] 0.0042 µM | Potency [9] 1.66 µM | Potency [8] 2.09 µM | Potency [11] 21.5 µM

c1ccc(CNc2nc(N3CCOc4ccccc43)nc3c2CCCC3)cc1
active: Potency [4] 23.5 µM
inactive: Potency [1] | Potency [2] | Potency [3] | Potency [5] | Potency [10]

CCNC(=O)c1noc(-c2cc(C(C)C)c(O)cc2O)c1-c1ccc(CN2CCOCC2)cc1
active: Potency [1] 0.0731 µM | Potency [2] 0.165 µM | Potency [3] 0.235 µM | Potency [4] 0.332 µM | Potency [6] 0.0526 µM | Potency [7] 0.137 µM | Potency [9] 0.296 µM | Potency [11] 0.152 µM

CNC1CCC(N(Cc2cccc(-c3ccncc3)c2)C(=O)c2sc3ccccc3c2Cl)CC1 (stereo not given)
inactive: Potency [2] | Potency [3] | Potency [10]
active: Potency [1] 11.8 µM and 20.6 µM | Potency [4] 23.5 µM | Potency [5] 14.8 µM | Potency [6] 23.5 µM | Potency [7] 24.3 µM | Potency [9] 26.4 µM | Potency [8] 26.4 µM | Potency [11] 24.1 µM

FC(F)(F)c1ccc(C=Cc2nc(COc3ccc(CCCCn4ccnn4)cc3)co2)cc1
active: Potency [2] 6.58 µM | Potency [3] 0.0187 µM | Potency [4] 0.0037 µM | Potency [6] 0.0093 µM | Potency [7] 0.0109 µM | Potency [8] 0.0332 µM
inactive: Potency [1] | Potency [10]

CO[C@H]1C=CO[C@@]2(C)Oc3c(C)c(O)c4c(O)c(c(C=NN5CCN(C)CC5)c(O)c4c3C2=O)NC(=O)C(C)=CC=C[C@H](C)[C@H](O)[C@@H](C)[C@@H](O)[C@@H](C)[C@H](OC(C)=O)[C@H]1C
inactive: activity change, negative = cytotoxicity [1] 0.164% [at 9.29 µM] | activity change, negative = cytotoxic [2] 6.56% [at 9.17 µM] | activity change, negative = cytotoxic [3] -7.74% [at 9.22 µM] | activity change, negative = cytotoxic [4] 4.67% [at 9.22 µM] | activity change, negative = cytotoxic [6] -4.39% [at 9.22 µM] | activity change, negative = cytotoxic [7] -9.92% [at 11.5 µM] | activity change, negative = cytotoxic [9] -7.84% [at 9.22 µM] | activity change, negative = cytotoxic [10] -1.44% [at 9.22 µM] | activity change, negative = cytotoxic [11] -10.6% [at 11.4 µM]

CO[C@@H]1C(N(C)C(=O)c2ccccc2)C[C@H]2O[C@]1(C)n1c3ccccc3c3c4c(c5c6ccccc6n2c5c31)C(=O)NC4=O (stereo not given in full)
inactive: Potency [12] | Potency [7]
active: Potency [1] 7.43 µM | Potency [4] 2.35 µM | Potency [5] 2.96 µM | Potency [6] 1.32 µM | Potency [11] 6.07 µM

COc1ccc(-c2nc3ccc(C4=NNC(=O)CC4C)cc3[nH]2)cc1 (stereo not given)
inactive: Potency [1] | Potency [12] | Potency [10]
active: Potency [3] 21.1 µM | Potency [6] 21.1 µM

CCOC(=O)[C@H]1O[C@H]1C(=O)N[C@@H](CC(C)C)C(=O)NCCC(C)C
active: Potency [5] 18.7 µM
inactive: Potency [1] | Potency [12] | Potency [4] | Potency [9] | Potency [10]

C[C@H](CCC(=O)O)[C@H]1CC[C@H]2[C@H]3[C@@H](CC[C@]12C)[C@@]1(C)CC[C@@H](O)C[C@H]1C[C@@H]3O
active: Potency [7] 27.3 µM | Potency [9] 14.8 µM
inactive: Potency [1] | Potency [2] | Potency [3] | Potency [10] | Potency [8] | Potency [11]

Source: PubChem BioAssay (NCATS)
